# Screening data (PubChem BioAssay)
# ERAP1 HTS inh: inhibitors of human ERAP1 aminopeptidase. recombinant ERAP1, Leu-AMC fluorescence, 60 min. inhibition, % at 10.7 µM. hit rate 0.15% among 340,000;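 active = mean replicate inhibition of at least 30%, or all replicates individually reaching that 30% level; inactive = mean below 30% and not every replicate reaching it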
# SIRT5 block: sirtuin-5 (human) deacylase inhibition; Q9NXA8; Purified SirT5, succinyl-peptide AMC, trypsin-coupled fluorescence; inhibition, % at 15 µM; hit rate 1.1% among 330,000; AID 652115; in the data active = inhibition above about 15%
# FGF22 binding: binders of recombinant human FGF22 by thermal shift | Q9HCT0 | SYPRO orange fluorescence; percent of sucrose octasulfate shift, DMSO zero | activity (Tm shift, normalised), % at 9.99 µM | hit rate 1.5% among 340,000;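 active = mean Tm shift, scaled 0 neutral to 100 positive control, at about 1.3% or above, every replicate too, limit read from the data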
# Target sequence (Q9HCT0 whole entry, looked up): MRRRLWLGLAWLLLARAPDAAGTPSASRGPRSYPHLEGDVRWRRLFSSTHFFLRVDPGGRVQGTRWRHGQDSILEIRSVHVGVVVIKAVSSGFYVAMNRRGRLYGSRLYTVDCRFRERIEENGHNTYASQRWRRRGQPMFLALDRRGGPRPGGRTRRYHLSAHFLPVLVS
# GSIS activator: GLuc luminescence reporter in INS-1E cells, primary screen for activators of glucose-dependent secretion of insulin; INS-1E GLuc reporter insulin secretion, 2-3 h; activation, % at 16.6 µM; hit rate 0.61% among 370,000; AID 743287;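 active = lowest replicate activation of at least 40%, so every replicate reaches that level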
# Casp6 inh: caspase-6 (human) enzyme inhibition; hit rate 0.53% among 350,000; purified caspase-6, Z-VEID-R110 cleavage fluorescence; AID 686996; inhibition, % at 12.5 µM; P55212;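 active = mean inhibition across replicates at least about 35%, with every replicate also reaching that limit, limit read from the data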
# Target sequence (P55212 24-179 limits assumed): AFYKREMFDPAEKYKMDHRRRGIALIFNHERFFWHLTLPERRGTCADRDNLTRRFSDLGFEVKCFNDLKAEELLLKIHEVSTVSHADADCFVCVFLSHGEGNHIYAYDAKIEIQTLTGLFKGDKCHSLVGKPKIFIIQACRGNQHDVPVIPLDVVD
# Target sequence (P55212 194-293 limits assumed): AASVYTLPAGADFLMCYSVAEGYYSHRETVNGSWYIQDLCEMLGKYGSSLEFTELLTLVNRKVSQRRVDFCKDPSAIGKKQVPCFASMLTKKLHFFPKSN
# Hits are given with their value; . = inactive; / = no result shown. In the library only some 3.3% were active in any assay of this set; here they are far more common.
SMILES,ERAP1 HTS inh,SIRT5 block,FGF22 binding,GSIS activator,Casp6 inh
C[C@H](NC(=O)C[C@@H]1CC[C@H]2[C@@H](COC[C@@H](O)CN2Cc2ccc(C(F)(F)F)cc2)O1)c1ccccc1,.,16.6,.,.,.
COc1cccc(C(=O)Nc2ccc3c(c2)OC[C@@H](C)N(CCc2ccccc2)C[C@@H](C)[C@H](OC)CN(C)C3=O)c1,.,.,.,.,.
COc1ccc(C(C(N)=O)c2ncc(C(F)(F)F)cc2Cl)cc1OC (configuration not stated),.,.,43,.,.
COc1cccc(NC(=O)N[C@H]2C=C[C@H](CC(=O)N3CCN(C)CC3)O[C@@H]2CO)c1,.,.,.,.,.
O=C1c2c(O)cccc2C(C2OC(CO)[C@@H](O)[C@H](O)[C@H]2O)c2cc(CO)cc(O)c21 (some centres not stated),.,/,.,.,.
O=C1C2C3C=CC(CC3)C2C(=O)N1/N=C/c1ccco1 (configuration not stated),.,.,44,.,.
CCOc1ccc(/C=C2\SC(=S)NC2=O)cc1OC,.,.,.,.,.
Cc1cc(C)c(N2C(=O)CC(Sc3ccccc3N)C2=O)c(C)c1 (configuration not stated),.,.,.,/,.
COc1ccc(S(=O)(=O)N(C)C[C@H]2OCCCC[C@@H](C)Oc3ccc(NS(=O)(=O)c4ccc(Cl)cc4)cc3C(=O)N([C@@H](C)CO)C[C@H]2C)cc1,.,16,.,.,.
O=C(N/N=C/C=C/c1ccco1)c1cnccn1,/,/,.,.,.
CCOC(=O)C1=C(COC(=O)c2cccs2)NC(=O)NC1C (configuration not stated),.,.,.,59,.
CCOc1ccc(CCNC(=O)COC(=O)Cn2cnc3c2c(=O)n(C)c(=O)n3C)cc1OCC,47.8,.,.,.,.
OC(CCN1CCC2(CC1)OCCO2)C(F)(F)F (configuration not stated),.,.,43,.,.
O=C(C[C@@H]1CC[C@@H](NC(=O)Nc2ccccc2F)[C@@H](CO)O1)NCc1ccc(F)cc1,.,.,/,.,.
COCC(=O)N1CC2(C1)[C@H](c1ccccc1)[C@@H](CO)N2C(=O)c1ccccc1,.,.,.,.,.
O=C1C2C(C(=O)N1/N=C/c1ccco1)C1C=CC2C12CC2 (configuration not stated),.,.,.,.,.
CCOC(=O)C(NC(=O)c1cccc(Cl)c1)(OCc1ccccc1)C(F)(F)F (configuration not stated),.,.,33,.,.
CO[C@@H]1CN(C)C(=O)c2cc(NC(=O)C3CCCC3)ccc2OC[C@H](C)N(C(=O)CC2CC2)C[C@H]1C,.,.,.,.,.
Cc1ccc(-c2nc3c(c(SCC(=O)N4CCCC4)n2)COC(C)(C)C3)cc1,.,/,.,44,.
Cc1cc(C)n2cc(CSCC(=O)O)nc2n1,/,/,/,.,/
C=CC[C@@H](CC(=O)N[C@H](CO)Cc1ccccc1)C(=O)N[C@@H](C)COC(=O)[C@@H](CC=C)Cc1ccc(F)cc1,.,/,.,.,.
COc1cccc(-c2cn(CC[C@H]3CC[C@H](NC(=O)CC4CC4)[C@H](CO)O3)nn2)c1,.,.,.,.,.
Cc1noc(C)c1S(=O)(=O)Nc1ccc2c(c1)C(=O)N([C@H](C)CO)C[C@@H](C)[C@H](CN(C)S(=O)(=O)c1cccs1)OCCCC[C@H](C)O2,/,/,.,.,/
COCC(=O)NC[C@H]1N[C@H](CO)[C@H]1c1ccc(C2=CCCCC2)cc1,.,37,.,.,.
C[C@H]1CCCCO[C@@H](CN(C)Cc2ccncc2)[C@@H](C)CN([C@@H](C)CO)C(=O)c2cc(NC(=O)Nc3ccc(C(F)(F)F)cc3)ccc2O1,.,.,.,.,.
SMILES,ERAP1 HTS inh,SIRT5 block,FGF22 binding,GSIS activator,Casp6 inh
Cc1cccc(CN(C)C[C@@H]2OCc3cnnn3CCCC(=O)N([C@H](C)CO)C[C@@H]2C)c1,.,15,.,.,.
COc1ccccc1NC(=S)NCCc1ccc(S(N)(=O)=O)cc1,.,.,45.8,/,.
C[C@@H]1CCCCO[C@@H](CN(C)C(=O)NC2CCCCC2)[C@@H](C)CN([C@@H](C)CO)C(=O)c2cc(NC(=O)CCC(F)(F)F)ccc2O1,.,.,.,.,.
CCc1cccc2c(C(=O)COC(=O)c3ccc([N+](=O)[O-])s3)c[nH]c12,.,.,44,.,.
CCOc1ccccc1OCC(=O)NCCc1ccc(S(N)(=O)=O)cc1,.,.,43.4,.,.
CC(=O)n1cc([C@@H]2C=C(C(=O)N3CCCCCCC3)O[C@H](OCCCCO)C2)c2ccccc21,.,.,.,/,.
CCNC(=S)N/N=C/c1ccc(OCC(=O)Nc2ccc(C)cc2)cc1,.,.,.,/,.
O=c1[nH]c(CN2CCN(C/C=C/c3ccccc3)CC2)nc2ccccc12,.,.,.,.,.
Cc1ccc2nc(N(CCCN(C)C)C(=O)c3ccc4c(c3)CCCC4)sc2c1,/,/,/,.,/
C=CCC[C@@H](Cc1ccc(F)cc1)C(=O)OC[C@@H](C)NC(=O)[C@@H](CC=C)CC(=O)N[C@H](CO)Cc1ccccc1,.,.,1.4,.,.
CC(=O)Nc1cccc(C(=O)/C=C/c2ccc(/C=C/C(=O)c3cccc(NC(C)=O)c3)cc2)c1,.,.,43.1,.,.
O=C(O)/C=C1\NC(=O)c2ccccc21,/,/,/,.,/
O=C(CSc1ccc(-c2ccccn2)nn1)N1CCCCC1,.,15,.,.,.
CCN1CCN(C2=C(NS(=O)(=O)c3ccccc3)C(=O)c3ccccc3C2=O)CC1,.,.,.,/,48
O=[N+]([O-])c1ccc(N=Nc2c(Cl)cc(O)cc2Cl)cc1,.,.,.,.,.
CC1CC(=O)C(C2c3ccccc3CCN2C(=O)CCl)C(=O)C1 (configuration not stated),.,.,44,.,.
CC(C)CCn1c(=O)c2ccccc2n2c(CN3CCOCC3)nnc12,.,.,.,45.0,.
C[C@H](CO)N1C[C@H](C)[C@H](CN(C)C(=O)Nc2ccc(C(F)(F)F)cc2)Oc2ccc(NC(=O)CCC(F)(F)F)cc2CC1=O,/,/,.,.,/
CC1=C(C(=O)N(C)C)CC(CC(=O)NC2CC2)C(=O)N1CCC1=CCCCC1 (configuration not stated),.,.,.,.,.
COc1ccc(-c2ocnc2C(=O)Nc2ccc(N3CCOCC3)cc2N2CCOCC2)cc1OC,.,.,.,85.0,.
COc1ccc(NC(=O)Nc2ccc3c(c2)C(=O)N([C@@H](C)CO)C[C@H](C)[C@H](CN(C)Cc2ccccc2)OCCCC[C@@H](C)O3)cc1,.,.,.,.,.
Cc1ccc2c(c1)sc(=NC(=O)C1CC1)n2C,.,.,.,.,.
CCCCN1C(=O)C(CC(=O)NC2CC2)CC(C(=O)N(CC)CC)=C1C (configuration not stated),.,/,43,.,.
COC(=O)c1ccccc1NC(=O)Nc1cc(C)ccn1,.,.,.,.,.
CC(=O)c1cccc(CN2CCN(C(C)C)C(CCO)C2)c1 (configuration not stated),.,.,44,.,.
CNC[C@H]1Oc2ncc(C#CCC(C)C)cc2C(=O)N([C@H](C)CO)C[C@H]1C,.,.,.,.,.
Cc1cc(C)n(CC(=O)n2c3ccccc3c3ccccc32)n1,/,/,/,53,/
C[C@H](CO)N1C[C@H](C)[C@H](CN(C)S(=O)(=O)c2cccs2)Oc2ncccc2C1=O,.,.,.,.,.
CCOc1ccc(N2CC(C(=O)NCCc3ccc(F)cc3)CC2=O)cc1 (configuration not stated),.,.,.,.,.
